# Screening data from PubChem.
# A selection: hits, their analogues and other compounds. The true share with any hit is near 2.8%.
# LDHA inh = inhibitors of human lactate dehydrogenase A. purified LDHA, NADH/diaphorase-resazurin fluorescence; stronger effect = lower value. activity change, % (values are at about 110 or 230 µM). 480,000 tested, 0.15% active. AID 1347041; in the data active = activity change below about -30%; inconclusive = mostly about -25% to -30%;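 also: plate controls were DMSO wells for no effect and wells without enzyme for full effect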
#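 Human LDH5 (2 nM) was incubated with 0.06 mM NADH and 0.2 mM pyruvate for 5 min at room temperature in Tris pH 7.4. Remaining NADH was coupled through diaphorase/resazurin, and resorufin fluorescence was read at 0 and 20 min.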
# DRD3 antagonist = D3 dopamine receptor (human) antagonism; P35462; D3R cells, DiscoveRx beta-arrestin luminescence, antagonist mode; stronger effect = lower value; max response, negative = inhibition, %; 360,000 tested, 2.5% active; AID 652054; in the data active = max response below about -50%; inconclusive = no clear call, values can overlap the other calls; also: % is scaled to controls: 0 for no effect and ±100 for the full control effect
# Target sequence (P35462 whole entry, looked up): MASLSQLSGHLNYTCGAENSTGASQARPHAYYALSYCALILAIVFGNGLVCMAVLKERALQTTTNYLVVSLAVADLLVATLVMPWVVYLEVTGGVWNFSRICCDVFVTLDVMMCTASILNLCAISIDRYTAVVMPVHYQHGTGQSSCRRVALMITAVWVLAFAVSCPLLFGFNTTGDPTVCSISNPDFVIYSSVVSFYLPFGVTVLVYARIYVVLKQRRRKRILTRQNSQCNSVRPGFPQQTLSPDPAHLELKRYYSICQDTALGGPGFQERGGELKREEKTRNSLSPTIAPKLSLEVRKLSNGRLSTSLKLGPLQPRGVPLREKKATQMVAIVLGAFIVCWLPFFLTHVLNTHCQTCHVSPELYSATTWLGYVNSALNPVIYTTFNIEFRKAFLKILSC
#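 Cells plated overnight at 1500 cells/well, then exposed to library compounds with dopamine controls for 90 minutes at 37 degrees C. DiscoveRx reagent added for 30–60 minutes at room temperature; luminescence read, quantitative HTS format.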
# PI4K2A block = inhibitors of human PI4K2A; Q9BTU6; purified PI4K2A, ADP-Glo luminescence, 1 h; stronger effect = lower value; activity change, negative = inhibition, % at 76.9 µM; 420,000 tested, 0.13% active; AID 1346378; in the data active = activity change below about -50%; inconclusive = mostly about -30% to -49%;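 also: -100% = wells without enzyme as full effect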
#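 In this quantitative HTS, ADP production by PI4K2A was quantified luminescently after 1 h at ambient temperature; 100 microM adenosine served as plate-quality control.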
# Akt phos inh = inhibitors of Akt phosphorylation; AID 651550; Neuro2A IGF-stimulated pAkt S473 HTRF, 20 min; stronger effect = lower value; 360,000 tested, 0.32% active; activity change, % for hits at 50 µM; in the data active = activity change below about -80%; inconclusive = mostly about -51% to -80%; also: % is scaled to controls: 0 for no effect and ±100 for the full control effect
#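 Neuro2A cells (4,500/well, DMEM with 0.5% FBS) were treated with compound at a single 50 µM final concentration, stimulated with 6 nM IGF for 20 min at 37 °C, and lysed. Phospho-Akt Ser473 was read by HTRF as 665/615 ratio ×10^4.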
# D3 ag = D3 dopamine receptor (human) agonism; P35462; D3R DiscoveRx beta-arrestin cells, luminescence, 90 min; max activation, %; 410,000 tested, 0.58% active; AID 652048; in the data active = max activation above about 30%; also: 0% is about no effect
#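 Agonist mode: compounds and dopamine controls were applied to plated cells for 90 min at 37 degrees C after an overnight attachment at 1500 cells/well. Luminescent read-out followed 30 - 60 minutes at room temperature with DiscoveRx detection reagent.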
# RGS4 inh = inhibitors of human regulator of G protein signaling 4 | P49798 | Transcreener GDP fluorescence polarization, RGS4-accelerated GTP hydrolysis | Potency, µM (doses to about 114 µM), for the others: at the top dose activity change, negative = inhibition, hits mostly inhibitors | 390,000 tested, 0.039% active | AID 504845; active = well fitted inhibition curve with a large enough effect; inconclusive = small, poorly fitted or top-dose-only effect; inactive = no such curve, though single readings can be large or run the other way; also: potency is read from the fitted curve at half-maximal effect; % is scaled to controls: 0 for no effect and ±100 for the full control effect; nearly all actives have a fitted effect of over 75% in size
# Target sequence (P49798 whole entry, looked up): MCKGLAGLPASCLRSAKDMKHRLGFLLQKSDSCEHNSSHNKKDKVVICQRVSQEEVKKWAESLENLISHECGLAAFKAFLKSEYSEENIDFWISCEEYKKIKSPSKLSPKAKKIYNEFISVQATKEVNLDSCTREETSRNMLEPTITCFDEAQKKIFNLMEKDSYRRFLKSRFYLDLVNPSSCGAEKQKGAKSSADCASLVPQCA
#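 MLSMR compounds (23 nl, pin-transferred) preincubated 10 min at room temperature with a 500nM (2x) first reagent, then RGS4 at 900nM (2x) plus Transcreener GDP mix added; fluorescence polarization (620/688 nm) read before and after 90 min at 30 °C.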
# Numbers without * were called inactive; i = inactive; ? = inconclusive; . = no result shown; ! = a repeat was not active; [ ] = another dose, or the depositor's remark.
SMILES,LDHA inh,DRD3 antagonist,PI4K2A block,Akt phos inh,D3 ag,RGS4 inh
CCN(CC)S(=O)(=O)c1cc(-c2n[nH]c(=O)c3ccccc23)ccc1C,-33.2*,.,.,.,.,.
CCCCN(C)C(=O)C1CCN(Cc2ccc(OCc3ccccc3)cc2)CC1,-20.8,-67.9*,0.0,i,-13.9,-11.3%
O=c1c2cc(N3CCOCC3)ccc2[nH]c(=S)n1CCCN1CCCCC1,-1.2,0.0,-3.2,i,-3.0,-18.6%
O=C1C(Cc2ccccc2)Nc2ncnc(N3CCCCC3)c2N1Cc1ccc(Cl)cc1 (stereo not drawn),-1.4,-64.6*,2.8,i,-44.5,-34.5%
Cc1cc(C)c(C#N)c(N2CCN(Cc3ccc4c(c3)OCO4)CC2)n1,-0.1,-56.8*,-11.1,i,-20.0,1.6%
Cc1ccc(C2=Nc3ccccc3N=C(c3ccco3)C2)c(O)c1,9.9,17.3,-15.1,-124.8%*,6.6,-0.3%
CCCn1cc(SCC(=O)Nc2cc(C)on2)c2ccccc21,0.4,-19.8,4.8,i,-21.8,-36.1%
N#CCc1ccc(NC(=O)CNc2ccccc2Br)cc1,1.9,.,.,.,.,.
CN1CCc2c(sc3c2C(=O)NC(c2cn(Cc4ccccc4)c4ccccc24)N3)C1 (stereo not drawn),3.0,-75.2*,0.7,i,-11.3,-42.7%
COc1ccc(-n2c(=O)c3c4c(sc3n3cnnc23)CCC4)cc1,22.0,.,.,.,.,.
O=C(CCN1C(=O)COc2ccccc21)NCCN1CCc2ccccc2C1,5.8,-61.8*,2.7,i,-33.1,-16.0%
COc1ccc(CCNC(=O)Cc2c(C)c3ccc(OC)c(OC)c3oc2=O)cc1OC,-6.6,.,.,.,.,.
Cc1ccc(NC(=O)c2nc[nH]c2C(=O)NCCCCCCNC(=O)c2[nH]cnc2C(=O)Nc2ccc(C)cc2)cc1,-8.1,-3.4,-2.3,i,1.2,-22.8%
Cc1ccc(C)c(N(C(=O)c2nsc(Cl)c2Cl)C(C(=O)NC2CCCC2)c2ccc(O)cc2)c1 (stereo not drawn),-3.7,-62.0*,-5.3,i,-15.2,-8.2%
O=C1C(c2ccc(F)cc2)N(CCc2ccccc2Cl)C(=O)CN1C1CCCCC1 (stereo not drawn),3.9,.,.,.,.,.
CN1C(=O)/C(=C\C(=O)c2cccs2)c2ccccc21,-0.2,1.2,6.8,i,1.7,?
COc1ccc(O)c(C(=O)c2cc(C#N)c(=O)n(-c3cc(C)c(Cl)cc3OC)c2)c1,5.5,.,.,.,.,.
N#C/C(=C\c1c[nH]c2ccccc12)C(=O)OC1CCCCC1,4.3,.,.,.,.,.
CCn1c(N2CCN(Cc3ccc(F)cc3)CC2)nc2c1c(=O)[nH]c(=O)n2C,6.0,.,.,.,.,.
c1ccc(CCCCN2CCN=C2Nc2ccccc2)cc1,-5.2,4.2,-3.2,i,-31.6,0.7%
CCN(c1ccccc1)S(=O)(=O)c1ccc(OC)c(NC(=O)Cc2ccccc2OC)c1,2.9,-1.6,-0.1,i,-5.7,-9.4%
COc1ccc(NC(=O)/C(Cl)=C(/Cl)S(=O)(=O)Cc2ccc(C)cc2)cn1,-3.3,-76.5*,3.6,i,-6.9,?
CCOc1ccccc1NC(=O)c1c(Br)cnn1C,-8.5,15.3,1.2,i,35.4*,5.5%
CCOc1cc(/C=C(\CC(=O)O)c2nc3ccccc3s2)ccc1OC,-1.9,5.9,1.6,i,1.6,-11.9%
CC(C)(C)c1ccccc1OCCCCCNCCO,-11.2,-86.3*,4.3,.,-25.4,-15.2%
SMILES,LDHA inh,DRD3 antagonist,PI4K2A block,Akt phos inh,D3 ag,RGS4 inh
O=c1oc(-c2cccc(Cl)c2)nc2c1cnn2-c1ccccc1,-6.7,-23.2,10.2,i,-3.8,7.9%
Cc1ccc(S(=O)(=O)NC(Cc2ccccc2)C(=O)NN)cc1 (stereo not drawn),-1.8,-16.5,0.9,i,2.0,-39.4%
O=C(NCCN1CCN(c2ccccc2)CC1)Nc1ccccc1Cl,-3.1,-83.0*,1.6,i,6.6,-16.4%
CN(CC(=O)Nc1cccc(C(F)(F)F)c1)Cc1ccccc1,-2.3,-53.6*,-8.5,i,-39.3,-3.4%
Cn1c(SCC(=O)NCc2ccc3c(c2)OCO3)nnc1-c1cccs1,-2.1,11.3,-3.3,i,-1.3,-12.2%[56.9 µM]
CC1(c2ccc([N+](=O)[O-])cc2)NC(=O)N(CC(=O)Nc2ccc(N3CCCCC3)cc2)C1=O (stereo not drawn),-1.3,-50.8*,2.2,i,-11.3,-9.6%
COc1cccc(C(c2nnnn2C2CCCC2)N2CCN(C/C=C/c3ccccc3)CC2)c1OC (stereo not drawn),-3.6,-96.3*,-1.6,i,-21.9,.
Cc1cc(C(=O)N/N=C/c2cc(Br)cc([N+](=O)[O-])c2O)c2ccccc2n1,-6.0,-94.1*,1.5,i,-14.1,8.6%
COc1ccc(CN2CCN(Cc3c[nH]c4ccccc34)CC2)cc1OC,-31.5*,-51.7*,-0.2,i,-5.2,.
COCCn1nnnc1C(c1ccc(C)cc1)N1CCN(Cc2ccc3c(c2)OCO3)CC1 (stereo not drawn),-7.6,-10.1,3.6,i,-8.2,-9.4%[11.4 µM]
Cc1cc(SCc2ccc([N+](=O)[O-])cc2)nc(=O)[nH]1,-0.3,18.0,-2.9,.,0.6,-39.3%
CCC(c1nnnn1Cc1ccccc1)N1CCN(c2ccc(OC)cc2)CC1 (stereo not drawn),5.6,-4.4,-1.6,i,-2.6,14.5%[56.9 µM]
N#Cc1ccc(C23CC4(C2)[C@H](CN(CC2CCCCC2)[C@@H]4c2ccccc2)C3c2ccc(Cl)nc2)cc1 (stereo partly drawn),0.6,-72.4*,-0.3,i,16.7,3.9%
CCc1nc(SCC(=O)NCCc2ccccc2)c2oc3ccccc3c2n1,-4.3,4.3,-0.8,-102.7%*,3.2,-5.8%
Clc1ccc(N=c2ssnc2Cl)cc1,-5.5,40.9,12.2,i,0.9,?
COc1cc(C(=O)NCC2COc3ccccc3O2)cc(OC)c1C (stereo not drawn),1.4,.,.,.,.,.
O=C(N/N=C\c1cn(-c2ccccc2)nc1-c1ccccc1)c1ccc(Br)o1,-7.6,61.4,-0.3,i,1.3,35.6%
C=CCn1c(-n2nc(C)cc2C)nc2c1c(=O)n(CCN1CCOCC1)c(=O)n2C,0.9,.,.,.,.,.
O=[N+]([O-])c1ccc(NN=Cc2ccccc2)nc1,-6.3,-19.0,1.4,i,-8.8,-13.9%
CC1(C)CC2(CCO1)OC(=O)CC2C(=O)Nc1cccc2ccccc12 (stereo not drawn),8.8,11.7,3.4,-88.4%*,1.7,11.4%
O=C(NC1CCN(Cc2ccccc2)CC1)c1ccc(Cn2c(=S)[nH]c3ccc(N4CCOCC4)cc3c2=O)cc1,-5.3,-71.3*,-2.8,i,-11.7,-7.7%
CC(C)[C@H](NC(=O)N1CC(=O)Nc2ccccc21)C(=O)N1CCC[C@H]1C(=O)O,-1.4,0.0,2.8,i,-30.8,14.4%
Fc1cccc(CCN2CCN=C2Nc2ccccc2)c1,-6.9,-74.1*,-4.0,i,-65.2,15.7%
CCOC(=O)c1c(NC(=O)CSc2nnc(N)s2)sc(C)c1-c1ccc(C)cc1,0.4,67.8,-4.3,i,43.2*,-42.2%
CNC(=O)c1ccc(-c2nc(CN3CCN(C(=O)Nc4ccccc4C(=O)OC)CC3)c(C)o2)cc1,3.9,.,.,.,.,.
CN1CCN(c2oc(-c3ccccc3)nc2C#N)CC1,-4.5,.,.,.,.,.
O=C(CN1C(=O)CCC1=O)Nc1ccc(Br)cc1,-1.3,-8.7,2.2,-103.4%*,1.6,-16.8%
CCn1c(SCc2ccc(C(=O)Nc3nccs3)cc2)nnc1-c1ccc(N)cc1,-3.9,1.7,8.8,i,-3.4,-29.1%
O=C(NCCNC1CCC(c2ccccc2)CC1)c1ccc(F)cc1 (stereo not drawn),-16.6,-92.4*,1.8,i,-35.1,1.8%
